Source: PubChem (National Center for Advancing Translational Sciences (NCATS))
ATXN2 expr inh: reduces ATXN2 reporter expression in HEK-293 cells; HEK-293 ATXN2-luciferase reporter, luminescence, 24 h; Potency, µM (doses to about 57 µM), for inactives: top-dose activity change, negative = inhibition, actives largely listed as inhibitors; 360,000 compounds, 0.72% hits; AID 1745845; note: potency is the fitted concentration of half-maximal effect; % is set by controls: 0 for no effect and ±100 for the full control effect; nearly all actives have a fitted effect of over 55% in size
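qHTS (up to 57 uM final) was run with 24 h compound exposure of reporter cells at 37 °C. Each well was multiplexed: SteadyGlo luminescence measured ATXN2-luciferase expression after a fluorogenic Gly-Phe-AFC viability readout (25 uM final).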
TGFb SMAD3 inh: blocks TGF-b signaling. HepG2 CAGA-GFP TGF-b/SMAD3 reporter, GFP fluorescence, 18 h; TGF-beta stimulated, 500 pg/mL final. Potency, µM (highest dose often 46.1 µM), for the others: at the top dose activity, negative = inhibition, most hits filed as inhibitors. 410,000 compounds, 1.2% hits; note: potency is the fitted concentration of half-maximal effect; % is set by controls: 0 for no effect and ±100 for the full control effect; nearly all actives have a fitted effect of over 65% in size
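GFP signal (ex488/em500-530) from TGF-beta-stimulated HEPG2 CAGA-GFP cells, 500 pg/mL final, 18 h at 37 degrees C in DMEM plus 1% FBS, normalized to unstimulated and DMSO-stimulated controls.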
D3 ag: activates the human D3 dopamine receptor; D3R DiscoveRx beta-arrestin cells, luminescence, 90 min; max activation, %; 410,000 compounds, 0.58% hits; P35462; in the data active = max activation above about 30%; note: 0% is about no effect
Target sequence (P35462 whole entry, looked up): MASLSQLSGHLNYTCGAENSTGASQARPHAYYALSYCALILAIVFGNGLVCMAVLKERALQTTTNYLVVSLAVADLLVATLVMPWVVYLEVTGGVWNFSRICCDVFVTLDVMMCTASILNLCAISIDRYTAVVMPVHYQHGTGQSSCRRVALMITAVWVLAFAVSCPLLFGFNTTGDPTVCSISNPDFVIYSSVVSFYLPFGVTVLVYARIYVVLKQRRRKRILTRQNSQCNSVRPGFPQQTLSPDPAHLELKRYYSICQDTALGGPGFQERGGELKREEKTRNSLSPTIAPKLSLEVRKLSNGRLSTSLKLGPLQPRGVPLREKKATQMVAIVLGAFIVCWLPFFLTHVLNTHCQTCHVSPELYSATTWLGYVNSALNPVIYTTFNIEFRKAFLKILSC
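Agonist mode: compounds and dopamine controls were applied to plated cells for 90 min at 37 degrees C after an overnight attachment at 1500 cells/well. Luminescent read-out followed 30 - 60 minutes at room temperature with DiscoveRx detection reagent.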
D3 antag: antagonists of human D3 dopamine receptor. max response, negative = inhibition, %. D3R cells, DiscoveRx beta-arrestin luminescence, antagonist mode; active compounds read low. P35462. 360,000 compounds, 2.5% hits; in the data active = max response below about -50%; inconclusive = no clear call, values can overlap the other calls; note: % is set by controls: 0 for no effect and ±100 for the full control effect
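Cells plated overnight at 1500 cells/well, then exposed to library compounds with dopamine controls for 90 minutes at 37 degrees C. DiscoveRx reagent added for 30–60 minutes at room temperature; luminescence read, quantitative HTS format.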
ATXN viability: reduces viability in counter-screen for ATXN expression inhibitors. S2 cells (HEK-293 line with an ATXN2-luciferase reporter) viability, CellTiter-Fluor protease fluorescence, 24 h. 400,000 compounds, 0.49% hits. Potency, µM (series often up to 56.7 µM), actives largely listed as cytotoxic; note: potency is the fitted concentration of half-maximal effect; nearly all actives have a fitted effect of over 40% in size
HepG2 viability: HepG2 cytotoxicity, counter-screen for TGF-b inhibitors; HepG2 CAGA-GFP viability, ATP luminescence, 18 h; Potency, µM (series often up to 46.1 µM), inactives show top-dose activity change, negative = cytotoxicity, hits mostly cytotoxic; 410,000 compounds, 0.76% hits; note: potency is the fitted concentration of half-maximal effect
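CellTiter-Glo luminescence gave cytotoxicity after 18 hours at 37 degrees C. The cells were HepG2 CAGA-GFP in 1% FBS DMEM, stimulated with 500 pg/mL TGF-beta after compound addition. %Activity was normalised to no-cell wells (complete cell-killing) and DMSO (no toxicity), and curves were fitted and classified.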
Active calls of the source: *; i = inactive; ? = inconclusive; . = no result given; ! = repeats disagree. In the library only some 4.8% were active in any assay of this set; here they are far more common. Unless noted, calls come from the whole dose curve; as a rule, active = well fitted curve in the direction sought with a large enough effect; inconclusive = small, poorly fitted or top-dose-only effect, or another doubt; inactive = no such curve, though single readings can be large; an effect the other way counts as inactive or inconclusive.

SMILES	ATXN2 expr inh	TGFb SMAD3 inh	D3 ag	D3 antag	ATXN viability	HepG2 viability
COc1cccc(Cn2c(=O)n(CCc3ccccc3)c(=O)c3c2c2cc(OC)ccc2n3C)c1	5%	0%	7	.	i	-1%
NC(=O)c1sc(=S)n(-c2ccc(Br)cc2)c1N	-14%	11µM*	-10	?	i	-25%
N/C(Cc1cccc2ccccc12)=N\O	20%	-2%	30*	19	i	18%
O=C1c2[nH]nc(-c3ccccc3O)c2C(c2ccc(Cl)cc2)N1Cc1ccco1 (configuration not stated)	.	?	3	.	.	16µM*
CC1CCN(C(=O)CCCN2C(=O)c3cccnc3Oc3ccc(Cl)cc32)CC1	?	-14%	-16	-65*	?	-5%
COC(=O)[C@@H]1CCCN1C(=O)c1c(OC)cc(=O)n2c1CCN(Cc1ccc3c(c1)OCCO3)CC2	.	.	.	.	i	.
CC1(C)CC(=O)C=C(c2ccc(-c3cnc4ccccc4c3)cc2)C1=O	?	-6%	6	-3	7.9µM*	-23%
Cc1ccccc1C1(CC(=O)N2CCCCC2C)CC(=O)N(Cc2cccnc2)C1=O (configuration not stated)	.	.	.	.	i	.
COCc1ccc(O)c2ncccc12	?	1.6µM*	-26	-78*	?	-77%
COc1cccc(NC(=O)OCCN2CCN(Cc3ccccc3)CCC2=O)c1	9%	?	44*	19	i	-7%
COc1ccc(CCNC(=O)C(C)n2nc(C)c3sc4ccccc4c3c2=O)cc1OC (configuration not stated)	.	28%	-13	.	.	6%
Cc1ccc(Nc2c3c(nc4nc(-c5cccs5)nn24)CCCC3)cc1F	4%	?	18	.	i	-5%
COCCn1c(/C=C/c2ccccc2)nc2ccccc21	75%	-12%	-2	2	i	-42%
CCOc1cccc2sc(N(CCN(C)C)C(=O)c3ccc4c(c3)OCCO4)nc12	-16%	-7%	-19	-66*	i	-1%
C=CCN(CC=C)c1ccc(/C=C/c2ccnc3ccccc23)cc1	.	?	.	.	.	-39%
COC(=O)C1=CN(C(C)C)C=C(C(=O)OC)C1c1cc2c(cc1Br)OCO2	-9%	-12%	33*	27	i	-32%
CC(C)N(c1ccccc1)c1ccc(NC(=O)[C@@H]2O[C@H](CO)[C@H](O)[C@H](O)[C@H]2O)cc1	-7%	0%	-9	-5	i	6%
O=C(O)c1cc(Nc2cc(Cl)c3nonc3c2[N+](=O)[O-])ccc1O	.	-26%	-12	?	11µM*	-12%
CCCCOC(=O)c1ccc(NC(=S)NC(=O)c2c(Cl)cnn2C)cc1	4%	-11%	-3	-85*	i	-7%
O=[N+]([O-])c1ccc(-n2nnnc2-c2ccccc2)cc1	.	-4%	4	2	i	1%
CCN(CC)c1ccc2cc(C(N)=O)c(=O)oc2c1	29%	-6%	-1	-3	.	1%
c1ccc(C2=NNC(=NC3CC3)SC2)cc1	?	4%	-8	-22	i	7.1µM*
C[n+]1ccc(/C=C/c2ccccc2O)c2ccccc21	-31%	-10%	-4	-7	?	0%
CC1CCCCN1CCCNC(=O)c1ccc2c(c1)NC(=O)CN2C (configuration not stated)	.	0%	-4	-19	i	1%
Clc1ccc(OCCN2CCOCC2)cc1Cl	12%	-19%	1	-66*	i	0%
SMILES	ATXN2 expr inh	TGFb SMAD3 inh	D3 ag	D3 antag	ATXN viability	HepG2 viability
CCN1C(=O)c2ccccc2Sc2ccc(NC(=O)Nc3ccc(C(C)=O)cc3)cc21	.	?	9	.	.	-23%
C=C(C)C1CCC2(C(=O)O)CCC3(C)C(CCC4C5(C)C(C=O)C(O)C(C)(C)C5CCC43C)C12 (configuration not stated)	?	13µM*	3	1	?	-27%
COc1cccc(C(c2nnnn2-c2c(C)cccc2C)N2CCN(C/C=C/c3ccccc3)CC2)c1OC (configuration not stated)	-13%	?	-24	-121*	i	-3%
O=S(=O)(c1ccc2c(c1)OCCO2)N1CCC(c2nc3ccc(Cl)cc3[nH]2)CC1	16µM*	?	-5	?	?	-50%
COc1nnc(-c2ccc(N3CCOCC3)c(NC(C)=O)c2)c2ccccc12	3%	28%	-8	-52*	i	-7%
CCN(CC)c1ccc(C(=C2C=CC(=[N+](CC)CC)C=C2)c2cc(S(=O)(=O)O)ccc2S(=O)(=O)[O-])cc1	11µM*	.	.	.	?	.
O=S(=O)(Nc1cccnc1)c1cccc(C(F)(F)F)c1	-5%	-8%	-9	-12	i	-8%
CC(=O)Nc1ccccc1OCCCN1CCC(C(O)(c2ccccc2)c2ccccc2)CC1	-3%	.	-14	-70*	i	.
CC(C)CNS(=O)(=O)c1ccc(CCC(=O)NCc2cccnc2)cc1	-2%	0%	0	-15	i	-11%
Cc1ccc(CNC(=O)c2ccc(N3CCC4(CC3)CC(c3ccccc3)=NO4)c(N)c2)cc1	-16%	-9%	34*	36	?	-45%
CCCCC1=CC2=C(c3ccco3)C(=O)C(C)(OC(=O)c3ccc(OC)cc3)C(=O)C2=CN1C1CCCCC1 (configuration not stated)	-17%	2%	-39	-91*	?	-21%
O=S(=O)(NCc1c(Cl)cccc1Oc1ccccc1)c1ccc(F)cc1	.	11µM*	0	61	i	-45%
CCCCOc1ccc(CNC(=O)CCCN2C(=O)CSc3c2c(C)nn3-c2ccccc2)cc1	?	?	4	.	?	-23%
CCOc1ccc(CCNC(=O)Cn2ncc3c(=O)oc4ccc(C)cc4c32)cc1	.	-9%	8	.	.	-2%
Cc1cccn2c(=O)c3cc(C(=O)NCc4ccccc4)c(=N)n(CCOCCO)c3nc12	-27%	-7%	-3	.	.	-13%
